Publication PMC4336329 (PLoS ONE, 2015)
The whole screen tested about 310,000 compounds, of which about 14,000 (4.5%) showed an effect of 50% or more. Effects have a minus sign here. The sample as a whole holds a higher share of strong results than the screen did.

These compounds were tested against human ether-à-go-go-related gene (hERG) potassium channel (human, UniProt Q12809) (assay: primary screen, population patch clamp on CHO cells stably expressing hERG; higher = less effect of the substance).
human ether-à-go-go-related gene (hERG) potassium channel, sequence (Q12809 whole entry, looked up): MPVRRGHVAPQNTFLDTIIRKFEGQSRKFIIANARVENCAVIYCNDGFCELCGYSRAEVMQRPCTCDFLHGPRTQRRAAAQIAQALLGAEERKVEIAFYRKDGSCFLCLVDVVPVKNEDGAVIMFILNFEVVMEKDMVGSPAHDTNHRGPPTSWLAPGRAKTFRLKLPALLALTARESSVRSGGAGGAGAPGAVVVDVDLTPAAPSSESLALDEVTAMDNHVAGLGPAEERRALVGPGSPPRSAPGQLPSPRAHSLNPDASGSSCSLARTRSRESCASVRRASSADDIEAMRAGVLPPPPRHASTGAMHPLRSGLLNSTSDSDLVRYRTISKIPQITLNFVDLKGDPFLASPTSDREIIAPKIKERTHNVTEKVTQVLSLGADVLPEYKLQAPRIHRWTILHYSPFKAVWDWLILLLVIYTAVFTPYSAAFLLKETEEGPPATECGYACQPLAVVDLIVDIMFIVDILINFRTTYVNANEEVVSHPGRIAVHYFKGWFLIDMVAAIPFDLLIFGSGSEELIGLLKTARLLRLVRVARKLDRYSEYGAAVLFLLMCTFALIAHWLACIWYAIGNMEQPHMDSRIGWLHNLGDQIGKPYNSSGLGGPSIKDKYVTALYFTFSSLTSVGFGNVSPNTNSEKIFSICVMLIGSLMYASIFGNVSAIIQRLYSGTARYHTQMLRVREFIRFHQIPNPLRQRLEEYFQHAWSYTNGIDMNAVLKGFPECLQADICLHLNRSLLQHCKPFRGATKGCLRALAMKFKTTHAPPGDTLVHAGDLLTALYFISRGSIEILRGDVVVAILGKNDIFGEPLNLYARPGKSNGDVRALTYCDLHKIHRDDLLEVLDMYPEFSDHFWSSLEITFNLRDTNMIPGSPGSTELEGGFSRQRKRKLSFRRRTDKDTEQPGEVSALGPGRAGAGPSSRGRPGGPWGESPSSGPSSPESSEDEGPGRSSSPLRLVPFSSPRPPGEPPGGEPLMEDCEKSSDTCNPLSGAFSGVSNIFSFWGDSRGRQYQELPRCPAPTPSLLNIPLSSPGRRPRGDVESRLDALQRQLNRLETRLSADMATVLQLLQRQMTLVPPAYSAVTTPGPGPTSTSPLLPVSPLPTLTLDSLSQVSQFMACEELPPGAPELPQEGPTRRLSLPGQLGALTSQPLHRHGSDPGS
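Further: peak tail current of the secondary pulse compared with the same well before compound.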

| SMILES | hERG current change (%, negative = inhibition) at 10uM |
| --- | --- |
| Nc1nc2c(nc(SCc3ccccc3Br)n2C2OC(CO)C(O)C2O)c(=O)[nH]1 (stereo not shown) | 34.9% |
| Cc1cc(N2CCN(C)CC2)nc2ccc(NC(=S)N3CCOCC3)cc12 | -15.4% |
| CCc1nc(N2CCN(C(C)=O)CC2)c(C#N)c2c1COC(C)(C)C2 | -0.704% |
| CCCNC(=O)c1csc(Nc2cccc3ccccc23)n1 | -30% |
| COc1ccccc1-c1nnc(C2CCN(S(=O)(=O)c3cccc([N+](=O)[O-])c3)CC2)o1 | -57.6% |
| COC(=O)C1C(O)=C(C=Nc2ccc3ccccc3c2)C(=O)CC1(C)C (stereo not shown) | -8.23% |
| CCn1c(CCCOc2ccc(Cl)cc2Cl)nnc1SCC(=O)Nc1cc(F)ccc1C | -13.1% |
| O=S(=O)(Cc1ccccc1)NCCc1cccc(Cl)c1 | -5.57% |
| COc1ccc(O)c(C=Nc2cc(NC(C)=O)c(Cl)cc2Cl)c1 | 2.95% |
| CCN(CC)CCOC(=O)c1c(C)oc2ccc(OC)cc12.Cl | -36.6% |
| CCCCc1nc2c(C)c(N)cnc2n1Cc1cccc([N+](=O)[O-])c1 | -44.1% |
| COc1cccc(C(=O)Nc2nc3ccccc3s2)c1 | 4.88% |
| O=C(CSc1nnc(CNc2ccccc2)o1)N1CCN(C(=O)c2ccco2)CC1 | -17.3% |
| CC(=O)Nc1cccc(-c2nc3ccccc3[nH]2)c1 | 1.87% |
| COc1ccc(-n2cc(-c3ccccc3)c3c(N4CCN(CCO)CC4)ncnc32)cc1 | -42% |
| CC(=O)N1CCN(S(=O)(=O)c2cccc(C(=O)NCCc3ccc(Cl)cc3)c2)CC1 | -12.1% |
| COc1ccccc1-c1ccc(SCc2cccc(C)c2)nn1 | -26.6% |
| Cc1ccc(-c2cc(C(=O)Nc3cc(C)on3)c3ccccc3n2)cc1 | 4.13% |
| COc1cc(/C=N/Nc2ccccn2)ccc1OCC(C)C | 27.5% |
| COc1cc(C(=O)NC(C)c2ccc(-n3ccnc3)cc2)cc(OC)c1C (stereo not shown) | -72.9% |
| CCC(=O)Nc1nc(CC(=O)Nc2ccccc2)cs1 | 18.2% |
| O=C(NCC(=O)N1CCN(C/C=C/c2ccccc2)CC1)c1ccc(OC(F)F)cc1 | -79.5% |

| SMILES | hERG current change (%, negative = inhibition) at 10uM |
| --- | --- |
| CCCCCc1ccc(CC(=O)O)cc1 | 11.4% |
| Cc1c(C(=O)NN2CCOCC2)oc2c1ccc1ccccc12 | 2.24% |
| CC(=O)c1cc(CN2CCN(C3CCCCC3)C(CCO)C2)cs1 (stereo not shown) | -17.2% |
| CCCCn1c(NC(=O)C2CCCCC2)nc2ccccc21 | 4.63% |
| O=C(O)c1cccc(CSc2nc(-c3ccc(Cl)cc3)cc(C(F)(F)F)n2)c1 | -0.199% |
| CC1CCN(C(=S)c2cn(Cc3ccc(F)cc3)c3ccccc23)CC1 | -1.82% |
| COc1ccc(/C=C(\NC(=O)c2ccc(OC)cc2)C(=O)N2CCCCC2)cc1 | -3.21% |
| CCOC(=O)C1CCN(c2nc3ccccc3nc2C(C#N)C(=O)OCCOC)CC1 (stereo not shown) | -27.4% |
| Cc1cc(NC(=O)c2cc(-c3ccco3)on2)n(-c2ccccc2)n1 | -0.313% |
| Cn1c(C(=O)NC2CC2)cc(=O)n(C)c1=O | -8% |
| COc1cc(OC)c(-c2nc3cnccc3n2C)cc1OC | 6.5% |
| O=C(Nc1ccccc1N1CCN(C(=O)c2ccccc2)CC1)c1ccccc1Cl | -78.8% |
| Cn1nc(-c2ccc(Cl)cc2)c2cc(C(=O)NCCCN3CCCC3)sc21 | -59.5% |
| C#Cc1ccc(CN2CCN(CCCc3ccccc3)C(CCO)C2)cc1 (stereo not shown) | -69.8% |
| CCCCCC(=O)Nc1cccc(C2=NOC3(C2)C[C@@H](C(N)=O)N(C(=O)c2ccc(Cl)cc2)C3)c1 (stereo partly shown) | -29.6% |
| c1ccc(-c2cc3c(nn2)CCc2nonc2-3)cc1 | 0.384% |
| CCn1c(CCNC(=O)c2cccs2)nnc1SCC(=O)c1ccc(OC)cc1 | 7.05% |
| O=C(C1CCN(c2ncnc3c2nc2n3CCCCC2)CC1)N1CCN(c2ccc(F)cc2)CC1 | -51.5% |
| Cc1ccc(S(=O)(=O)N2CCCC2C(=O)Nc2nc3ccccc3s2)cc1 (stereo not shown) | -14.8% |
| Cc1ccc(NC(=O)N2CCc3ccccc3C2)cc1C | 15.2% |
| Cc1cc(C)c[n+](CC(=O)c2c(C)cc(C)c([N+](=O)[O-])c2C)c1.[Br-] | -68.6% |
| O=C(CC1C(=O)NCCN1Cc1ccc(Cl)c(F)c1)NCCc1cccnc1 (stereo not shown) | -12.7% |

| SMILES | hERG current change (%, negative = inhibition) at 10uM |
| --- | --- |
| O=c1c2[nH]c3ccccc3c2ncn1CCN1CCOCC1 | 4.87% |
| COc1ccc(C(=O)N/C(=C\c2cn(C)c3ccccc23)C(=O)N2CCN(C)CC2)cc1 | -7.61% |
| COc1ccc2cc(C#N)c(N3CCN(C(=O)c4ccccc4C)CC3)nc2c1 | -18.9% |
| COCCN(CCOC)C(=O)COC(=O)c1ccc(Cl)c(S(=O)(=O)N(C)c2ccccc2)c1 | -48.4% |
| O=C(NCCC1=CCCCC1)C1CCN(S(=O)(=O)c2cccs2)CC1 | -29.2% |
| C=CCNC(=O)C(C)Sc1ccc(Cl)cc1 (stereo not shown) | 0.00948% |
| COc1cccc(CNCc2ccccn2)c1OC | 5.32% |
| O=c1c2ccccc2nc2n1C(CSc1ccc(F)cc1)CS2 (stereo not shown) | -33.3% |
| CCOC(=O)c1c(C)n(C)c2cc(Br)c(C(=O)OC)cc12 | -11.1% |
| COc1ccc(CCNCc2ccc(OC)c(OC)c2OC)cc1 | -37.6% |
| COCCNC(=O)c1ccc(CN2CCC(Cc3ccccc3)CC2)cc1 | -11.6% |
| CCCOc1cccc(C2C(C(=O)c3ccc(C)o3)=C(O)C(=O)N2CCN2CCOCC2)c1 (stereo not shown) | 10.5% |
| COCCN(CC(=O)Nc1cccc(C)c1C)C(=O)c1cc(-c2ccncc2)nc2ccccc12 | -57.3% |
| COc1ccc(N2CCN(C(=O)C3CCCN(S(=O)(=O)c4cccc5cccnc45)C3)CC2)cc1 (stereo not shown) | -32.1% |
| O=C(NCC(c1cccnc1)N1CCN(c2ccc(F)cc2)CC1)c1ccc2c(c1)OCO2 (stereo not shown) | -65.3% |
| O=C(NCCN1CCOCC1)/C(=C\c1ccc(Br)cc1)NC(=O)c1cccs1 | -67.4% |
| CCOc1cc(CN2CCC(CO)(Cc3cccc(C(F)(F)F)c3)CC2)ccc1OC | -76.6% |
| COc1cccc(-n2nnnc2SCC(=O)NCc2ccco2)c1 | -2.06% |
| C=CCOc1cccc(C2C(C(=O)c3cccs3)=C(O)C(=O)N2Cc2cccnc2)c1 (stereo not shown) | -1.2% |
| O=C(CCCC(=O)N(CC(=O)NC1CCCCC1)Cc1ccccc1)Nc1ccccn1 | -6.57% |
| CCOC(=O)c1c(NC(=O)CCN2C(=O)c3ccccc3C2=O)sc(C(=O)OC(C)C)c1C | -4.35% |
| CCCn1nc(C(=O)NCC2COc3ccccc3O2)c2ccccc2c1=O (stereo not shown) | -36.2% |

| SMILES | hERG current change (%, negative = inhibition) at 10uM |
| --- | --- |
| O=C1Nc2ccc(Br)cc2/C1=C/C(=O)c1ccc2c(c1)OCO2 | 9.53% |
| COC(=O)c1ccc(CSc2nc3cc(Cl)ccc3s2)o1 | 9.32% |
| COc1ccc(CN2CCN(Cc3ccc(C(F)(F)F)cc3)CC2)c(OC)c1.O=C(O)C(=O)O | -74.1% |
| CCCCn1c(CN2CCN(C)CC2)nc2ccccc21 | -67.1% |
| Cc1cc(NC(=O)CCN2CCN(C)CC2)ccc1Br.Cl | -7.85% |
| Cn1c2ccccc2c(=O)c2ccc(F)cc21 | 0.557% |
| CCOc1ccc(CN2CCN(Cc3[nH]c4ccccc4c3C)CC2CCO)cc1 (stereo not shown) | -75.8% |
| COc1ccc(CN2CCC(n3nccc3NC(=O)C3CCCC3)CC2)c(OC)c1 | -73.2% |
| O=C(CCN1C(=O)/C(=C/c2cccs2)SC1=S)Nc1ccccc1O | 13.7% |
| O=C(CN1CCCCC1)Nc1ccc(S(=O)(=O)N2CCCCCC2)cc1 | -35.5% |
| CC(C)Oc1ccc(N2CC(C(=O)Nc3ccccc3F)CC2=O)cc1 (stereo not shown) | -17.2% |
| CCOC(=O)C1CCN(CC(O)COc2ccc(C(=O)CC)cc2)CC1.Cl (stereo not shown) | -68.5% |
| O=C(c1ccco1)n1nc(-c2ccccc2)nc1SCc1ccccc1 | 3.93% |
| Cc1cc(NC(=O)COC(=O)C(C)Oc2ccc(Cl)cc2Cl)no1 (stereo not shown) | 12.2% |
| O=C(Cc1ccc(Br)cc1)OCC(=O)c1ccc2c(c1)OCCO2 | 13.1% |
| COc1cccc(N2C(=O)C3C(C2=O)C3(c2ccccc2)c2ccccc2)c1 (stereo not shown) | -3.19% |
| CC1=NN(c2ccccc2)C(=O)C1C(=O)c1cc([N+](=O)[O-])cc([N+](=O)[O-])c1 (stereo not shown) | 2% |
| CCn1cc(C(=O)N2CC(C)CC(C)C2)c(=O)c2cc(S(=O)(=O)N3CCCC3)ccc21 (stereo not shown) | 6.81% |
| N=c1c2c(-c3ccccc3)c(-c3ccccc3)n(Cc3ccco3)c2ncn1CCN1CCOCC1 | -75.9% |
| COCC(=O)NC1CC2CCCC(C1)N2Cc1ccccc1 (stereo not shown) | -4.63% |
| Cc1cc(C=C2C(=O)N(C)C(=O)N(C)C2=O)c(C)n1-c1ccccc1 | 17.5% |
| FC(F)(F)c1cc(-c2cccs2)nc(N2CCOCC2)n1 | 1.94% |
